RGS8-Gao reg: human RGS8-Galphao interaction regulation; P09471; multiplexed bead flow cytometry, RGS8-Galphao binding; actives lie on both sides; response (percent of control binding), % at 10 µM; hit rate 0.34% among 220,000; AID 1423; in the data active = response below about 60% or above about 140%; inactive = in between;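 also: Galphao activated as the GDP aluminium fluoride complex binding bead-coupled RGS8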
GSH bead fluor: GSH bead compound fluorescence profile; GSH beads flow cytometry, compound fluorescence 488/530 nm; stronger effect = higher value; fluorescence (KMESF) at 10 µM; hit rate 0.25% among 190,000; in the data active = fluorescence above about 89;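 also: glutathione beads carrying GST-tagged Bcl family fusion proteins plus one bare bead set; values are compound well signal with DMSO vehicle wells as background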
RGS7-Gao: regulators of human RGS7-Galphao interaction. P09471. hit rate 0.35% among 220,000. binding response (% of control), % at 10 µM. Multiplexed bead flow cytometry, RGS7-Galphao binding; actives lie on both sides. AID 1439; in the data active = binding response below about 49% or above about 150%; inconclusive = no clear call, values can overlap the other calls; inactive = in between;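 also: fluorescent Galphao held in activated GDP-AlF4 state binding bead-coupled RGS7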
RGS4-Gao reg: modulates binding of RGS4 to human Galphao; P09471; Multiplexed bead flow cytometry; actives lie on both sides; binding response (% of control), % at 10 µM; hit rate 0.33% among 220,000; AID 1415; in the data active = binding response below about 49% or above about 150%; inactive = in between;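 also: fluorescent Galphao activated with aluminum fluoride binding bead-coupled RGS4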
Avidin fluor: avidin bead compound fluorescence profile; Avidin beads, compound fluorescence 488/530 nm, flow cytometry; stronger effect = higher value; fluorescence (KMESF) at 10 µM; hit rate 0.38% among 220,000; AID 1775; in the data active = fluorescence above about 47
RGS16-Gao HTS: regulators of human RGS16-Galphao interaction; binding response (% of control), % at 10 µM; O15492+P09471; bead-based flow cytometry RGS16-Galphao binding, fluorescence; actives lie on both sides; hit rate 0.38% among 220,000;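 also: Galphao activated by GDP with aluminum fluoride before binding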
RGS4-Gao HTS: modulates binding between human RGS4 and Galphao; shares compounds with RGS16-Gao HTS; multiplexed bead flow cytometry, RGS–Galpha-o binding; RGS4–Galpha-o binding response, % at 10 µM; hit rate 99% among 1,600;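 also: fluorescently labeled Galpha-o bound to GDP with aluminium fluoride binding biotinylated RGS beads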
Avidin counter: biotin-avidin bead binding disruption counter-screen; streptavidin beads, fluorescein-biotin binding, flow cytometry; shares compounds with RGS16-Gao HTS; inhibition, % at 10 µM; AID 1783; 1,700 tested, under 10 active;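 active = inhibition above 50%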;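 also: median green fluorescence of gated singlet beads compared with DMSO control wells; 0% = DMSO wells and 100% = complete loss of bead fluorescence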
RGS8-Gao single: confirmation of regulators of human RGS8-Galphao interaction; shares compounds with RGS16-Gao HTS; bead-based flow cytometry RGS8-Galphao binding, fluorescence; actives lie on both sides; binding response (% of control), % at 10 µM; hit rate 3% among 1,700; AID 1836; in the data active = binding response below about 72% or above about 130%; inactive = in between;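 also: Galphao activated as GDP AlF4 complex before binding bead RGS8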
RGS7-Gao single: RGS7-Galphao interaction regulation, single point confirmation; shares compounds with RGS16-Gao HTS; bead-based flow cytometry RGS7-Galphao binding; actives lie on both sides; response (percent of control binding), % at 10 µM; hit rate 7.8% among 1,700; in the data active = response below about 75% or above about 130%; inactive = in between;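 also: fluorescent Galphao activated with GDP and aluminum fluoride binding bead-coupled RGS7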
RGS16-Gao conf: confirmation of regulators of human RGS16-Galphao interaction. shares compounds with RGS16-Gao HTS. bead-based flow cytometry, RGS16-Galphao binding; actives lie on both sides. response (% of control binding), % at 10 µM. hit rate 4% among 1,700. AID 1838; in the data active = response below about 74% or above about 130%; inactive = in between;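 also: Galphao activated as the GDP aluminium fluoride complex binding bead-coupled RGS16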
RGS4-Gao confirm: RGS4-Galphao interaction regulation, single point confirmation; shares compounds with RGS16-Gao HTS; RGS4-Galphao binding, multiplexed bead flow cytometry; actives lie on both sides; binding response (% of control), % at 10 µM; hit rate 4% among 1,700; AID 1840; in the data active = binding response below about 74% or above about 130%; inactive = in between
RGS19-Gao single: RGS19-Galphao interaction regulation, single point confirmation. shares compounds with RGS16-Gao HTS. bead-based flow cytometry RGS19-Galphao binding; actives lie on both sides. response (percent of control binding), % at 10 µM. hit rate 5% among 1,700. AID 1841; in the data active = response below about 50% or above about 160%; inactive = in between;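 also: 100% = no compound control and 0% = blank background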
Target sequence (P09471 whole entry, looked up): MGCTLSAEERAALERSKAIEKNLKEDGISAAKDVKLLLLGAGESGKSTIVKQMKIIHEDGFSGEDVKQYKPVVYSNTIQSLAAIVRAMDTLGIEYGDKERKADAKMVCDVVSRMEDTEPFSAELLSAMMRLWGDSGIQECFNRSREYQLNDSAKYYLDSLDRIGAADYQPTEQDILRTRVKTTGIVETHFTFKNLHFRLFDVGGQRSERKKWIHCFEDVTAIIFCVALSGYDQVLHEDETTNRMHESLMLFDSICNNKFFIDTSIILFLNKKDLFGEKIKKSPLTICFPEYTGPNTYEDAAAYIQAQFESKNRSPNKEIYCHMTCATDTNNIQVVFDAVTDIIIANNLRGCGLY
Target sequence (P49795 whole entry, looked up): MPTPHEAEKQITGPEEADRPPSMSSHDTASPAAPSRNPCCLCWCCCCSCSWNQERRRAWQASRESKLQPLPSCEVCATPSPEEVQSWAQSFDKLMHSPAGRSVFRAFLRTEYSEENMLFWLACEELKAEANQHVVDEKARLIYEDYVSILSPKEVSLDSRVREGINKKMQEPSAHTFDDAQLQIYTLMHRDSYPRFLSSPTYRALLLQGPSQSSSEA
Active calls of the source: *; ? = inconclusive; nt = not tested or not shown; [ ] = another dose, or the depositor's remark. Rows were chosen to be rich in hits. Some 1.2% of all compounds tested hit in one or more screens of this group. Unless noted, no rule for the calls is given here.

SMILES | RGS8-Gao reg | GSH bead fluor | RGS7-Gao | RGS4-Gao reg | Avidin fluor | RGS16-Gao HTS | Avidin counter | RGS8-Gao single | RGS7-Gao single | RGS16-Gao conf | RGS4-Gao confirm | RGS19-Gao single | others
Cc1nc(Cl)c(C(=O)NCCC(C)C)c(C)c1[N+](=O)[O-] | 114.8 | 8 | 107.2 | 104.6 | 7 | 177.6*[activator] | 1.4 | 97.1 | 95.2 | 96.3 | 95.7 | 79.7 | RGS4-Gao HTS=104.6*
Cc1cccc(NC(=O)CCN2CCOCC2)c1 | 101.2 | 8 | 96.9 | 100.7 | 18 | 96.8 | nt | nt | nt | nt | nt | nt
CCN(CC)CCN1C(=O)c2ccccc2NC1c1ccc(F)cc1 (configuration not stated) | 100.7 | 25 | 99.8 | 98.9 | 37 | 102.0 | nt | nt | nt | nt | nt | nt
CCN(CC)S(=O)(=O)c1cccc(NC2=NCC(C)S2)c1 (configuration not stated) | 97.5 | 13 | ? | 100.1 | 10 | 98.0 | nt | nt | nt | nt | nt | nt
Cc1nc(NC(=O)COC(=O)C2=NNC(=O)CC2)c(Cl)cc1Cl | 100.2 | 13 | 97.4 | 97.6 | 13 | 99.4 | nt | nt | nt | nt | nt | nt
COc1cc(NCCC(=O)c2cccs2)c(OC)cc1Cl | 100.3 | 11 | ? | 99.3 | 13 | 99.6 | nt | nt | nt | nt | nt | nt
CCOC(=O)Cc1nn(Cc2nc(-c3ccc(C)cc3)cs2)c(=O)c2ccccc12 | 101.0 | nt | ? | 98.5 | 7 | 99.8 | nt | nt | nt | nt | nt | nt
O=C(O)CCCCCNc1ccc2nsnc2c1[N+](=O)[O-] | 103 | 11 | 105 | 104 | 9 | 103 | nt | nt | nt | nt | nt | nt
OCC(O)C(O)C(O)C(O)c1nc2ccccc2[nH]1 (configuration not stated) | 95.9 | 12 | ? | 96.5 | 11 | 94.8 | nt | nt | nt | nt | nt | nt
Cc1nc2c(cnn2-c2ccc(Cl)cc2)c(=O)n1-c1ccc(N2CCC(C)CC2)cc1 | 108.7 | 21 | 171.0*[activator] | 150.3*[activator] | 18 | 178.2 | -0.6 | 105.0 | 107.7 | 109.6 | 103.6 | 122.2
Cc1cc(OCC(=O)Nc2ccc(F)c(F)c2)nc(C(C)C)n1 | 34.3* | 29 | 2.3* | -21.4* | -2 | -13.4* | 0.1 | 98.9 | 98.8 | 95.6 | 95.8 | 99.6
COc1cc(OC)c2c(c1O)OC(c1ccccc1)CC2=O (configuration not stated) | 99.2 | 18 | 95.1 | 98.2 | 7 | 99.7 | nt | nt | nt | nt | nt | nt
CCOC(=O)/C=c1\s/c(=C\c2sccc2C)c(=O)n1CC(=O)NCc1ccc(C)cc1 | 101.8 | 9 | 97.6 | 99.3 | 10 | 99.9 | nt | nt | nt | nt | nt | nt
O=C1CCCC2=C1C(c1cccs1)n1ncnc1N2 (configuration not stated) | 104.6 | 25 | 162.7*[activator] | 201.8*[activator] | 80* | 141.8 | -0.6 | 92.6 | 60.6* | 72.1* | 73.6* | 40.3*
COc1ccccc1/C=C\C=N\n1c(-c2ccc(Cl)cc2)n[nH]c1=S | 57.6* | 13 | 93.0 | 88.2 | 2 | 7.8* | -1.7 | 92.2 | 75.1* | 81.6 | 82.0 | 50.7 | RGS4-Gao HTS=88.2*

From PubChem
